According to PubChem BioAssay AID1347048 (National Center for Advancing Translational Sciences (NCATS), 2019):
The campaign covered roughly 76,000 compounds. About 1,200 (1.6%) were called active. Another 4% or so got no clear call; they are omitted. The list comes from a sample in which actives are over-represented; it also holds similar structures and randomly drawn compounds. A number with no mark means an inactive call. The call rests on the fitted dose curve.

target: Atrial natriuretic peptide receptor 1 (Homo sapiens) (UniProt P16066); assay: Natriuretic polypeptide receptor (hNpr1) antagonism - Primary qHTS; details: HEK293 hNpr1 GloSensor cGMP, ANP-stimulated luminescence; series mostly up to 70.6 µM; activity change, negative = inhibition: at the top concentration; further: nearly all actives have a fitted effect of over 60% in size
Text: Pruritus or itch, is an irritating skin sensation that creates a need to scratch, and ranges from mildly unpleasant and passing to acute and persistent sensations. […] Conventional treatments include topical anti-inflammatory agents, anti-histamines, and emollients, which are aimed at managing the itchy sensation and not the underlying disease. The treatment of pruritus remains a diagnostic and therapeutic challenge. Neurotransmission in the spinal cord from primary pruriceptors to second order neurons is a necessary step that eventually results in the sensation of itch. At this synapse, primary pruriceptors use the neuropeptide natriuretic polypeptide B (NppB) to activate its cognate receptor Natriuretic polypeptide receptor 1 (Npr1) on second order neurons. Inhibition of this step is a new potential strategy to inhibit acute and chronic itch. In order to identify small molecular compounds that can inhibit the Npr1 receptor we developed a high-throughput assay to probe inhibition of the receptor guanylate cyclase Npr1. The assay was designed taking advantage of Promega's GloSensor[TM] technology (Fan, F. et al. 2008). It involves the expression of a cyclic guanosine monophosphate (cGMP) biosensor, comprised of a firefly luciferase variant that was coupled to the cGMP binding domain of human phosphodiesterase 5A, and loading of cells with a cell-permeable luciferase substrate to monitor cGMP production by Npr1 in real time in live cells. In detail, we generated human embryonic kidney 293 cells stably expressing the human Npr1 and the cGMP GloSensor[TM] pGS-40F. Stimulating these cells with the Npr1 agonists human NppA or NppB, luciferase-induced light production could be detected in a dose-dependent manner. We also generated HEK293 cells stably expressing human Npr2 and pGS-40F and cells only expressing pGS-40F to conduct secondary counter screens. In these cells, NppC or sodium nitroprusside were used to stimulate Npr2 or soluble guanylate cyclase which is endogenously expressed in HEK293 cells, respectively. REFERENCE F. Fan, B. F. Binkowski, B. L. Butler, P. F. Stecha, M. K. Lewis, K. V. Wood, Novel genetically encoded biosensors using firefly luciferase. ACS Chem. Biol., 2008, 3: 346-351 .
PROTOCOL TABLES (as described by Inglese J, Shamu CE and Guy RK. 2007) SEQUENCE No. (e.g., 1, 2, 3, etc.); […] (e.g., Cells, Incubation, Reagent, etc.); VALUE and DESCRIPTION. GLOSENSOR PROTOCOL 1. Cells. Seed 1500 HEK293 cGMP-sensor cells expressing hNpr1 per well in 4uL into Greiner 1536-well white/solid bottom high base, tissue culture-treated plates. 2. Incubation. Incubate plated cells at 37C in 5% CO2, 95% RH overnight. 3. Reagent. Add 1uL per well GloSensor reagent from Promega (2% final concentration) or CO2 independent media vehicle control to respective columns of Greiner 1536-well plates. 4. Incubation. Incubate plated cells at room temperature for 2 h, protect from light. 5. Compounds. Library compounds and A-71915 control added at 23 nL per well, transferred by Pin Tool. 6. Incubation. Incubate plated cells for 30 min. at room temperature, protect from light. 7. Detector. GloSensor baseline pre-read luminescence measured using CCD-based camera (Viewlux). 8. Compound. Add 1uL of hNppA peptide to 0.1 nM final concentration to stimulate hNpr1 or CO2 independent media as vehicle control. 9. Incubation. Incubate treated cells at room temperature for 20 min., protect from light. 10. Detector. GloSensor post-hNppA luminescence measured using CCD-based camera (Viewlux). NOTES (numbers refer to Sequence numbers above) 1. HEK293 cells expressing hNpr1 and GIP/pGS-40F grown to 85-95% confluence (48-72 h) in T175 culture flasks (CO2 independent media supplemented with 10% FBS, 1% Pen/Strep antibiotics and 1 ug/mL puromycin). Trypsinize and harvest cells from T175 culture flasks and filter through 40 um cell strainer. Cells counted with Invitrogen Countess (30,000,000 - 50,000,000 cells/flask). […]
On the % scale 0 is the no-effect control and ±100 the full control effect; potency means the concentration at half of the fitted maximal effect.

Atrial natriuretic peptide receptor 1 (Homo sapiens), sequence (P16066 whole entry, looked up): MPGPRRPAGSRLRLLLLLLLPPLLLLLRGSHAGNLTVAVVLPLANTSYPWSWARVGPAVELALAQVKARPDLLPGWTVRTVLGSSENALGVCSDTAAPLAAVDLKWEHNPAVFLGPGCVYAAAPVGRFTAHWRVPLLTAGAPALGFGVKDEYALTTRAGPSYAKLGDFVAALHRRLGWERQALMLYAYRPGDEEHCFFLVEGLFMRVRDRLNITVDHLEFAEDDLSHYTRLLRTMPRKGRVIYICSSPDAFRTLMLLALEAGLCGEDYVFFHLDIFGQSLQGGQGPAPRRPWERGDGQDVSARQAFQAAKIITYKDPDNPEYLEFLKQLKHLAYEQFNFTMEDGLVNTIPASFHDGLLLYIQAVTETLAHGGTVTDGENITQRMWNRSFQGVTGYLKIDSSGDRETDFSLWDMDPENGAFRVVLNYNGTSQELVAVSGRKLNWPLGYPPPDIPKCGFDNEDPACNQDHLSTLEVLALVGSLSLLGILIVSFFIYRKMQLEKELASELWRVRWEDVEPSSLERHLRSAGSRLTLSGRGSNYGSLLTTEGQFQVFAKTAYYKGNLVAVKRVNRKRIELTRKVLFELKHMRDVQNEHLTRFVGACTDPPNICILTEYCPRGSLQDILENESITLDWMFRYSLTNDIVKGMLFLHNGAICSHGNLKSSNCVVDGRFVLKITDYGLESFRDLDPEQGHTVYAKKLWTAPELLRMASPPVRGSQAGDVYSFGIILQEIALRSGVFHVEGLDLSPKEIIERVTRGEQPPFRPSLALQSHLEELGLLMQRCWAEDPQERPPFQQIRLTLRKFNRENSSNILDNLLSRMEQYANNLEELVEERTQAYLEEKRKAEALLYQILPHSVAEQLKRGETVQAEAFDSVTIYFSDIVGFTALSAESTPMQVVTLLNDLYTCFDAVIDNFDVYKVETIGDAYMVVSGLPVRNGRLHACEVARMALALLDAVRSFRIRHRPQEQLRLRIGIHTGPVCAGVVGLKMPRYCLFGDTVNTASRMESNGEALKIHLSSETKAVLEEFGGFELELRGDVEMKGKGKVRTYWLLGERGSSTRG

SMILES | activity change, negative = inhibition | Potency
Cc1nc(-c2ccccc2)cc([C@H]2CN3CC[C@H]2C[C@@H]3CNC2CCOCC2)n1 | 3.49% | –
CCC(CC)c1cc([C@H]2CN3CC[C@H]2C[C@@H]3CNC(=O)NCc2ccccc2)nc(-c2ccncc2)n1 | – | 11.2 µM (active)
COc1cc2c(cc1OCc1ccncc1)NC(=O)C21CCN(c2ncc(F)cn2)CC1 | – | 20 µM (active)
COc1cc2c(cc1Oc1cccc(N(C)C)c1)NC(=O)C21CCN(Cc2ccccn2)CC1 | – | 10 µM (active)
Cc1nc(-c2ccccc2)cc([C@H]2CN3CC[C@H]2C[C@@H]3CNC2CCN(C)CC2)n1 | -2.27% | –
COc1ccc(C(=O)N2[C@H]3CC[C@@H]2c2cnc(-c4ccccc4)nc2C3)c(OC)c1 | -30.3% [at 46.3 µM] | –
COc1cc2c(cc1OCc1ccccc1)NC(=O)C21CCN(C(=O)C(C)C)CC1 | -9.19% | –
CN(Cc1ccccc1)C[C@H]1CN2CC[C@H]1C[C@@H]2CNC(=O)Nc1cccc(C#N)c1 | 4.8% | –
CCC(CC)c1cc([C@H]2CN3CC[C@H]2C[C@@H]3CNS(=O)(=O)c2ccccc2C#N)nc(-c2ccncc2)n1 | -24.1% [at 46.3 µM] | –
COc1cc2c(cc1OCc1ccncc1)NC(=O)C21CCN(c2ncccn2)CC1 | 0.378% | –
O=C(NCc1ccccc1)[C@H]1CN2CCC1C[C@@H]2Cn1cc(-c2ccc(F)cc2)nn1 (stereo not given in full) | -8.5% | –
COc1cc2c(cc1OCc1ccncc1)NC(=O)C21CCN(Cc2ccccn2)CC1 | -3.28% | –
CCCS(=O)(=O)NC[C@H]1C[C@@H]2CCN1C[C@@H]2c1cc(-c2ccccc2)nc(C)n1 | 1.77% | –
COc1cc2c(cc1Oc1ccccc1)NC(=O)C21CCN(c2ccnc(C)n2)CC1 | -18.9% | –
COc1cc2c(cc1OCc1ccccc1)NC(=O)C21CCN(CCC(C)C)CC1 | -15.2% | –
